# Measured values published in PubChem BioAssay (EPA / NIEHS).
# Records with an inconclusive call do not appear. Active and inactive are the calls of the source. Rule for the calls, unless noted: active = hit-call score of the fitted dose curve at least 0.9, where 1 is the maximum; inactive = score below 0.9.
# Tests used:
# [1] = ATG_NRF2_ARE_CIS: Attagene CIS-FACTORIAL HepG2 Assay for human Nuclear Factor Erythroid 2 Related Factor 2 (NFR2) response to Antioxidant Response Elements (ARE) (AID 2282992); conditions: HepG2 Attagene ARE/NRF2 reporter, transcription factor activity; actives raise or lower the signal
# Outline: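 Cis-factorial assay: transfected HepG2 reporter library, 24 h dosing, mRNA readout via RT-PCR/CE; DMSO-referenced bidirectional analysis.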
# [2] = ATG_Oct_MLP_CIS: Attagene CIS-FACTORIAL HepG2 Assay for human Octamer-Binding Transcription Factor (Oct) (AID 2282993); conditions: HepG2 Attagene cis-factorial Oct reporter, mRNA; actives raise or lower the signal
# Outline: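 Cells of the HepG2 line express promoter-controlled reporter sequences whose mRNA levels, after 24 h treatment, are measured by RT-PCR and capillary electrophoresis. Increases and decreases are scored relative to DMSO.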
# [3] = target: Cellular tumor antigen p53 (Homo sapiens) (UniProt P04637); experiment: ATG_p53_CIS: Attagene CIS-FACTORIAL HepG2 Assay for human p53 Transcription Factor (AID 2282994); conditions: HepG2 p53 cis-element reporter, Attagene mRNA; actives raise or lower the signal
# Outline: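 Using HepG2 hepatoma cells carrying cis-acting multiplexed reporters, mRNA induction is detected after a 24 h exposure. Gain- and loss-of-signal responses are fitted relative to DMSO-treated cells.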
# [4] = target: human Peroxisome Proliferator-activated Receptor alpha (PPARa), PPARA (gene 5465) (UniProt Q07869); experiment: ATG_PPARa_TRANS: Attagene TRANS-FACTORIAL HepG2 Assay for human Peroxisome Proliferator-activated Receptor alpha (PPARa) (AID 2283001; active = hit-call score of the fitted dose curve at least 0.9, where 1 is the maximum)
# Outline: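 Gain-of-signal endpoint: reporter mRNA induction relative to DMSO, detected by fluorescent RT-PCR and capillary electrophoresis. HepG2 cells transiently carried GAL4-UAS-driven reporter units plus NR-Gal4 fusion; exposure lasted 24 h.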
# [5] = target: Myc proto-oncogene protein (Homo sapiens) (UniProt P01106); experiment: ATG_Myc_CIS: Attagene CIS-FACTORIAL HepG2 Assay for human Myelocytomatosis (Myc) Proto-Oncogene Transcription Factor (AID 2282990); conditions: HepG2, Attagene cis-reporter transcription factor activity; actives raise or lower the signal
# Outline: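 Multiplexed cis-reporter transcription in HepG2 cells after 24 h chemical treatment. Reporter mRNA measured by RT-PCR and capillary electrophoresis fluorescence; activity fitted bidirectionally against DMSO control.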
# [6] = ATG_NF_kB_CIS: Attagene CIS-FACTORIAL HepG2 Assay for human Nuclear Factor Kappa B (NF-kB) (AID 2282991); conditions: HepG2 Attagene cis-factorial NF-kB reporter mRNA; actives raise or lower the signal
# Outline: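 After 24 h compound incubation, transfected HepG2 cells yield total RNA; reporter cDNA is PCR-amplified, end-labelled with 6-FAM, HpaI-digested and analysed on a genetic analyser. Endogenous factor activity, DMSO-referenced bidirectional fit.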
# [7] = BSK_3C_TissueFactor: BioMAP Diversity Plus: 3C Assay for Tissue Factor Biomarker Activity (AID 2282997); conditions: BioMAP 3C HUVEC, tissue factor biomarker readout; actives raise or lower the signal
# Outline: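 HUVEC were treated 24 h, then surface tissue factor measured by ELISA and fitted bidirectionally against DMSO. Parallel SRB total-protein staining assessed overt cytotoxicity at the same time point.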
# [8] = BSK_3C_uPAR: BioMAP Diversity Plus: 3C Assay for Urokinase-type plasminogen activator receptor (uPAR) Biomarker Activity (AID 2282998); conditions: BioMAP 3C HUVEC, uPAR biomarker ELISA; actives raise or lower the signal
# Outline: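 Endothelial primary cells of human umbilical vein origin received test chemical; 24 h later uPAR was assayed by ELISA. Fitting was bidirectional, DMSO as negative control.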
# [9] = BSK_4H_Eotaxin3: BioMAP Diversity Plus: 4H Assay for Eotaxin 3 Biomarker Activity (AID 2283000); conditions: primary human endothelial cells (HUVEC); actives raise or lower the signal;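 for outcome: CCL26 protein level quantified by ELISA in parallel with SRB cytotoxicity check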
# Outline: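 Eotaxin-3 (CCL26) levels were measured by ELISA in HUVEC primary cultures 24 h post-dosing. Gain or loss of signal was fitted in both directions, with DMSO serving as baseline and negative control.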
# Cellular tumor antigen p53 (Homo sapiens), sequence (P04637 whole entry, looked up): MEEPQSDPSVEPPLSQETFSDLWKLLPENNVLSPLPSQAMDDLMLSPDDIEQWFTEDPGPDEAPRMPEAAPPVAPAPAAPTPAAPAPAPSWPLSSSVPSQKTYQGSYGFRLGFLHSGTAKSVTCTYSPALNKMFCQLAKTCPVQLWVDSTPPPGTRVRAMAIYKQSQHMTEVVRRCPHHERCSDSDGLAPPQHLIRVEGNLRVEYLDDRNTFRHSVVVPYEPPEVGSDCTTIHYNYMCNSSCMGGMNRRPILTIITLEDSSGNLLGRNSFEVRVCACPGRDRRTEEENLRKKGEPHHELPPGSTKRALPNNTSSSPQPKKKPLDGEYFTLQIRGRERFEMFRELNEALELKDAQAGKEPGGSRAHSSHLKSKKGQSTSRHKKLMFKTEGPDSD
# Myc proto-oncogene protein (Homo sapiens), sequence (P01106 whole entry, looked up): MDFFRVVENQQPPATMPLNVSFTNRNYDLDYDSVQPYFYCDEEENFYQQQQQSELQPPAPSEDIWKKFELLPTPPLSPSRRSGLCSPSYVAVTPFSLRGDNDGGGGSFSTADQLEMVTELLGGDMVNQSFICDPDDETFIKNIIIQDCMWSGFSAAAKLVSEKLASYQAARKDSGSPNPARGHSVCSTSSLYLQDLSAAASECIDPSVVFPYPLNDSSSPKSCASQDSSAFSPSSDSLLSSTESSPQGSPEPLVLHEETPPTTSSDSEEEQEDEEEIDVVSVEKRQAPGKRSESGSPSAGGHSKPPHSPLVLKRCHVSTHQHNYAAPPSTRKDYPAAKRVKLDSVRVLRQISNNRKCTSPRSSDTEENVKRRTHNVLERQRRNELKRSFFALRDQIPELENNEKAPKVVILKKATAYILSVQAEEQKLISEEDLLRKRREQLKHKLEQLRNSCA
# human Peroxisome Proliferator-activated Receptor alpha (PPARa), PPARA (gene 5465), sequence (Q07869 whole entry, looked up, the tested form may be a part): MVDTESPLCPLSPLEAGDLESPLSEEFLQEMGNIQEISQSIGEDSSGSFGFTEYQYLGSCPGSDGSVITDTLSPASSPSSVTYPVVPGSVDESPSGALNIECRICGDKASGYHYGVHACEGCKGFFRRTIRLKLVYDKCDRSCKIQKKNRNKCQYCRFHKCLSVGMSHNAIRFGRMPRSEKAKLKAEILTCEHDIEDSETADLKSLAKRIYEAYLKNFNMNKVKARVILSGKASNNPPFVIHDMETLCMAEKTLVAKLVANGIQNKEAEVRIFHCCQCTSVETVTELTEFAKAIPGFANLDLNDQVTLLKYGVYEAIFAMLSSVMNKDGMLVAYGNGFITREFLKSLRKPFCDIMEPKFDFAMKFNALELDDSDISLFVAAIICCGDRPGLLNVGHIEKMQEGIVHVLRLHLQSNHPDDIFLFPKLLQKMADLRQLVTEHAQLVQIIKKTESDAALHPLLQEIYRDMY
structure (smiles),measurement,setting,value
CC(C)c1ccc(C#N)cc1,outcome,[1],inactive
same,outcome,[2],inactive
same,outcome,[3],inactive
same,outcome,[4],inactive
COc1ccc(C(Cl)=C(c2ccc(OC)cc2)c2ccc(OC)cc2)cc1,outcome,[5],inactive
same,outcome,[1],inactive
same,outcome,[2],inactive
same,outcome,[3],inactive
CCCCCCOc1cc(C)c(O)c(C)c1C,outcome,[5],inactive
same,AC50,[6],16.5 µM (active)
same,AC50,[1],7.78 µM (active)
same,outcome,[2],inactive
same,outcome,[3],inactive
CCCCC/C=C\CCC=O,outcome,[5],inactive
same,outcome,[6],inactive
same,outcome,[1],inactive
same,outcome,[2],inactive
same,outcome,[3],inactive
same,outcome,[4],inactive
C#CC1(O)CC[C@H]2[C@@H]3CCC4=CCCC[C@@H]4[C@H]3CC[C@@]21C (stereo partly specified),outcome,[5],inactive
same,AC50,[1],22 µM (active)
same,outcome,[2],inactive
same,AC50,[3],33.4 µM (active)
same,AC50,[7],8.34 µM (active)
same,AC50,[8],9.84 µM (active)
same,AC50,[9],11.1 µM (active)
C/C=C\C/C=C/CCCCCCCCOC(C)=O,outcome,[5],inactive
same,AC50,[6],42.8 µM (active)
same,AC50,[1],26.8 µM (active)
same,AC50,[2],39.5 µM (active)
same,AC50,[3],162 µM (active)
same,AC50,[7],9.54 µM (active)
same,outcome,[8],inactive
same,AC50,[9],28.9 µM (active)
same,outcome,[4],inactive
CC1(C)S[C@@H]2[C@H](NC(=O)COc3ccccc3)C(=O)N2[C@H]1C(=O)O,outcome,[5],inactive
same,outcome,[1],inactive
same,outcome,[2],inactive
same,outcome,[3],inactive
CCc1ccc2c(c1)C(=O)c1ccccc1C2=O,outcome,[5],inactive
same,outcome,[6],inactive
same,AC50,[1],14.5 µM (active)
same,outcome,[2],inactive
same,outcome,[3],inactive
same,outcome,[4],inactive
CCO[Si](CCCN=C=O)(OCC)OCC,outcome,[5],inactive
same,outcome,[6],inactive
same,outcome,[1],inactive
same,outcome,[2],inactive
same,outcome,[3],inactive
same,outcome,[7],inactive
same,outcome,[8],inactive
same,outcome,[9],inactive
same,outcome,[4],inactive
CC(C)c1ccc(C=O)cc1,outcome,[6],inactive
same,outcome,[1],inactive
same,outcome,[2],inactive
same,outcome,[3],inactive
CC/C=C\CCOC(=O)CCCCC,outcome,[6],inactive
same,outcome,[1],inactive
same,outcome,[2],inactive
same,outcome,[3],inactive
same,outcome,[4],inactive
CO[Si](OC)(OC)c1ccccc1,outcome,[5],inactive
same,outcome,[6],inactive
same,outcome,[1],inactive
same,outcome,[2],inactive
same,outcome,[3],inactive
same,outcome,[7],inactive
same,outcome,[8],inactive
same,outcome,[9],inactive
